Measurements published in PubChem BioAssay (EPA / NIEHS).
Several values for one entry are separate records, joined by “and”; a condition that tells them apart may be missing. Equal entries are not always repeated. Inconclusive results are not listed. Some structures have more than one record in an assay (separate samples or runs), and their calls can disagree. Activity calls are given as the source filed them. Rule for the calls, unless noted: active = hit-call score of the fitted dose curve at least 0.9, where 1 is the maximum; inactive = score below 0.9.

Columns and labels:
[1] = target: Nucleoli Translocation, AR (gene 367) (UniProt P10275); experiment: UPITT_HCI_U2OS_AR_TIF2_Nucleoli_Antagonist: University of Pittsburgh U2OS Androgen Receptor-Transcriptional Intermediary Factor 2 (AR-TIF2) Antagonism High Content Imaging Assay for Nucleoli Translocation (AID 2283997; active = hit-call score of the fitted dose curve at least 0.9, where 1 is the maximum)
In short: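 Measured quantity was AR-RFP fluorescence localized to nucleoli in engineered U2OS cells also bearing TIF2-GFP, acquired on automated high-content imagers. Primary testing used 20 uM compound; actives were confirmed in triplicate wells.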

[2] = CCTE_Harrill_HTTr_Viability_MCF7: CCTE's 6-hour Cell Viability Assessment for the High-Throughput Transcriptomics (HTTr) Platform, in MCF-7 cells cultured in DMEM + 10% fetal bovine serum, Harrill Lab (AID 2284010)
In short: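 Viability measured through PI dye exclusion by high-content imaging at 6 h post-dosing.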

[3] = CCTE_Harrill_HTTr_Apoptosis_MCF7: CCTE's 6-hour Apoptosis Assessment for the High-Throughput Transcriptomics (HTTr) Platform, in MCF-7 cells cultured in DMEM + 10% fetal bovine serum, Harrill Lab (AID 2284011)
In short: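 Cells are dosed with test chemicals at eight concentrations and imaged 6 hours later for caspase-3/7 activity using a green fluorogenic detection reagent. Activity is fitted in both directions against DMSO controls.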

[4] = CCTE_Harrill_HTTr_CellCount_MCF7: CCTE's Cell Proliferation Assessment for the High-Throughput Transcriptomics (HTTr) Platform, Harrill Lab (AID 2284012; active = hit-call score of the fitted dose curve at least 0.9, where 1 is the maximum;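 note: count of Hoechst-stained nuclei per well by high-content imaging in MCF-7 cells; cells exposed to compound for six hours; intended direction is loss of nuclei count meaning fewer cells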)
In short: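 Nuclei counting (Hoechst, high content imaging) in MCF-7 after a 6 h treatment at eight concentrations. Activity fitted bidirectionally, DMSO as negative control.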

[5] = target: Nucleoli Translocation, AR (gene 367) (UniProt P10275); experiment: UPITT_HCI_U2OS_AR_TIF2_Nucleoli_Agonist: University of Pittsburgh U2OS Androgen Receptor-Transcriptional Intermediary Factor 2 (AR-TIF2) Agonism High Content Imaging Assay for Nucleoli Translocation (AID 2283998; active = hit-call score of the fitted dose curve at least 0.9, where 1 is the maximum)
In short: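 Red-tagged human androgen receptor co-expressed with GFP-tagged TIF2 serves as the binding reporter. Primary testing used 20 uM final (0.2% DMSO); follow-up dose response covered 0.195 to 50 uM final (0.5% DMSO).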

[6] = target: Ratio of Nucleoli Translocation and Cytoplasm, AR (gene 367) (UniProt P10275); experiment: UPITT_HCI_U2OS_AR_TIF2_Nucleoli_Cytoplasm_Ratio_Agonist: University of Pittsburgh U2OS Androgen Receptor-Transcriptional Intermediary Factor 2 (AR-TIF2) Agonism High Content Imaging Assay for Ratio of Nucleoli Translocation and Cytoplasm (AID 2284000; active = hit-call score of the fitted dose curve at least 0.9, where 1 is the maximum;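 note: hits raise the red nucleolar to cytoplasm ratio above vehicle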)
In short: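 Read-out first: nucleolar-to-cytoplasm ratio of red (AR-RFP) signal, quantified by high-content imaging in U2OS cells co-expressing TIF2-GFP. Activity is scored as signal increase over DMSO. Single-point screening used 20 uM final (0.2% DMSO).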

[7] = CCTE_Harrill_HTTr_Apoptosis_DMEM_12hr: (Pilot) CCTE's 12-hour Apoptosis Assessment for the High-Throughput Transcriptomics (HTTr) Platform, in MCF-7 cells cultured in DMEM + 10% fetal bovine serum, Harrill Lab (AID 2283982)
In short: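 MCF-7 cells in DMEM + 10% FBS, exposed 12 h to an eight-point dilution series; caspase-3/7 activation imaged with CellEvent Green. Bidirectional fit versus DMSO.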

[8] = CCTE_Harrill_HTTr_Apoptosis_DMEM_24hr: (Pilot) CCTE's 24-hour Apoptosis Assessment for the High-Throughput Transcriptomics (HTTr) Platform, in MCF-7 cells cultured in DMEM + 10% fetal bovine serum, Harrill Lab (AID 2283983)
In short: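 MCF-7 cells in DMEM + 10% FBS, eight-point dilution series, 24 h exposure. Caspase-3/7 activation imaged by high-content imaging with CellEvent Caspase 3/7 Green. Bidirectional curve fitting against DMSO baseline.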

[9] = CCTE_Harrill_HTTr_Apoptosis_PRF_DMEM_6hr: (Pilot) CCTE's 6-hour Apoptosis Assessment for the High-Throughput Transcriptomics (HTTr) Platform, in MCF-7 cells cultured phenol red-free DMEM + 10% charcoal-stripped fetal bovine serum, Harrill Lab (AID 2283984)
In short: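 MCF-7 cells in phenol red-free DMEM + 10% charcoal-stripped FBS, eight-point dilution series, 6 h exposure. Caspase-3/7 activation imaged by high-content imaging with CellEvent Caspase 3/7 Green; bidirectional fit versus DMSO baseline.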

[10] = CCTE_Harrill_HTTr_Apoptosis_PRF_DMEM_24hr: (Pilot) CCTE's 24-hour Apoptosis Assessment for the High-Throughput Transcriptomics (HTTr) Platform, in MCF-7 cells cultured in phenol red-free DMEM + 10% charcoal-stripped fetal bovine serum, Harrill Lab (AID 2283986)
In short: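 MCF-7 cells in phenol red-free DMEM with 10% charcoal-stripped FBS, exposed 24 h across an eight-point dilution series. Caspase-3/7 activation imaged with CellEvent Green by high content imaging; bidirectional fitting against DMSO.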

[11] = CCTE_Simmons_MITO_basal_resp_rate: CCTE's HepG2 Seahorse XF Respirometric Screening Assay at Basal Respiratory State, Simmons Lab (AID 2284001); conditions: actives raise or lower the signal
In short: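 HepG2 respirometry; 7-pt titration 125 nM–100 uM final; kinetic OCR at 6 min intervals for 72 min; n=3 biological, technical singles; DMSO baseline, gain or loss fit; fenpyroximate (decrease) and 2,4-DNP (increase) controls.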

[12] = CCTE_Simmons_MITO_max_resp_rate: CCTE's HepG2 Seahorse XF Respirometric Screening Assay at Maximal Respiratory State [uncoupled], Simmons Lab (AID 2284002); conditions: actives raise or lower the signal
In short: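 Maximal respiration in HepG2 cells is recorded as OCR by Seahorse XF following FCCP injection. Compounds span 125 nM–100 uM final; activity is called in either direction against DMSO.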

[13] = CCTE_Simmons_MITO_inhib_resp_rate: CCTE's HepG2 Seahorse XF Respirometric Screening Assay at Inhibited Respiratory State [full ETC block], Simmons Lab (AID 2284006); conditions: actives raise or lower the signal
In short: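 Inhibited respiration was taken as HepG2 oxygen consumption after rotenone/antimycin A, which followed test-compound and FCCP injections. Chemicals were tested at seven final concentrations from 125 nM to 100 uM. Activity was fitted bidirectionally relative to DMSO.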

[14] = CCTE_Simmons_MITO_viability: CellTiter-Glo Viability Assessment for CCTE's HepG2 Seahorse XF Respirometric Screening Assay [post-hoc], Simmons Lab (AID 2284007; active = hit-call score of the fitted dose curve at least 0.9, where 1 is the maximum;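 for AC50: cells exposed to chemical for 90 min before the ATP read; actives lower ATP signal relative to DMSO baseline meaning reduced viability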)
In short: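 HepG2 cells; test chemical 7 conc. (125 nM–100 uM final) × 90 min; then luminescent ATP detection. DMSO vehicle. Positive control dichlone, 8 conc. from 10 nM to 100 uM final. Loss-of-signal endpoint.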

[15] = CCTE_Shafer_MEA_acute_spike_number: CCTE's Neural Acute Assay for Total Number of Spikes, Shafer Lab (AID 2284008);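 for AC50: curve fitted for decrease in spike count so AC50 reflects inhibitors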
In short: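 Cortical neurons from rat, matured to DIV 13 or 15 on microelectrode arrays, are recorded at 37 C before and during 40-min exposure to 0.03-40 uM compound. Wells need >/= 10 active electrodes.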

[16] = CCTE_Shafer_MEA_acute_firing_rate_mean: CCTE's Neural Acute Assay for Mean Firing Rate, Shafer Lab (AID 2284009);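 note: analyzed for loss of signal so actives lower firing rate relative to DMSO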
In short: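 Percent change in well-mean firing rate was derived from extracellular spikes detected at 8x rms noise (300-5000 Hz band-pass) before and after a 40-min compound exposure. Cultures were primary rat cortical neurons, tested at 0.03-40 uM.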

[17] = CCTE_Shafer_MEA_acute_burst_duration_mean: CCTE's Neural Acute Assay for Mean Burst Duration, Shafer Lab (AID 2284014);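 note: hits are decreases in mean burst duration relative to DMSO controls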
In short: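 Read-out is the per-well percent change in mean burst duration (first to last spike within a single-electrode burst) between 40-min recordings before and after compound. Cultures were primary rat cortical neurons on MEAs, dosed at 0.03-40 uM on DIV 13 or 15.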

[18] = CCTE_Shafer_MEA_acute_interburst_interval_mean: CCTE's Neural Acute Assay for Mean Interburst Interval, Shafer Lab (AID 2284016);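 note: percent change of mean interburst interval versus each well's own pre-dose baseline; curves fitted for decrease in interburst interval relative to DMSO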
In short: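 Rat cortical cultures, DIV 13/15; 20 min equilibration, 40 min baseline, compound 0.03-40 uM, 40 min re-recording, 37 C. Spikes detected at 8x rms noise (300-5000 Hz band-pass). Endpoint: % change in interburst interval, fitted in loss direction vs DMSO.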

[19] = tested on: DIO1 (gene 1733); experiment: CCTE_GLTED_hDIO1: CCTE's human Deiodinase 1 (DIO1) Inhibition Assay, Great Lakes Toxicology and Ecology Division (GLTED) Lab (AID 2283987; active = hit-call score of the fitted dose curve at least 0.9, where 1 is the maximum;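 note: isolated human DIO1 enzyme in a cell-free setup rather than cells; enzyme activity read as free iodide liberated from substrate via Sandell-Kolthoff colorimetry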)
In short: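 Cell-free hDIO1 assay, triplicate plates. Absorbance of the Sandell-Kolthoff reaction reports enzyme-liberated iodide; iodinated chemicals or nitrite, iron and thiocyanate may interfere.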

[20] = CCTE_Shafer_MEA_acute_per_burst_spike_number_mean: CCTE's Neural Acute Assay for Average Number of Spikes Per Burst, Shafer Lab (AID 2284015);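 note: hits are decreases in mean spikes per burst versus baseline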
In short: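 Read-out: percent change in mean spikes per burst, each well's post-exposure 40-min recording versus its own 40-min baseline. Rat cortical cultures, DIV 13 or 15, compounds 0.03-40 uM; DMSO is negative control, loss-of-signal fitting.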

Measured: AC50

Sequence of Ratio of Nucleoli Translocation and Cytoplasm, AR (gene 367) (P10275 whole entry, looked up): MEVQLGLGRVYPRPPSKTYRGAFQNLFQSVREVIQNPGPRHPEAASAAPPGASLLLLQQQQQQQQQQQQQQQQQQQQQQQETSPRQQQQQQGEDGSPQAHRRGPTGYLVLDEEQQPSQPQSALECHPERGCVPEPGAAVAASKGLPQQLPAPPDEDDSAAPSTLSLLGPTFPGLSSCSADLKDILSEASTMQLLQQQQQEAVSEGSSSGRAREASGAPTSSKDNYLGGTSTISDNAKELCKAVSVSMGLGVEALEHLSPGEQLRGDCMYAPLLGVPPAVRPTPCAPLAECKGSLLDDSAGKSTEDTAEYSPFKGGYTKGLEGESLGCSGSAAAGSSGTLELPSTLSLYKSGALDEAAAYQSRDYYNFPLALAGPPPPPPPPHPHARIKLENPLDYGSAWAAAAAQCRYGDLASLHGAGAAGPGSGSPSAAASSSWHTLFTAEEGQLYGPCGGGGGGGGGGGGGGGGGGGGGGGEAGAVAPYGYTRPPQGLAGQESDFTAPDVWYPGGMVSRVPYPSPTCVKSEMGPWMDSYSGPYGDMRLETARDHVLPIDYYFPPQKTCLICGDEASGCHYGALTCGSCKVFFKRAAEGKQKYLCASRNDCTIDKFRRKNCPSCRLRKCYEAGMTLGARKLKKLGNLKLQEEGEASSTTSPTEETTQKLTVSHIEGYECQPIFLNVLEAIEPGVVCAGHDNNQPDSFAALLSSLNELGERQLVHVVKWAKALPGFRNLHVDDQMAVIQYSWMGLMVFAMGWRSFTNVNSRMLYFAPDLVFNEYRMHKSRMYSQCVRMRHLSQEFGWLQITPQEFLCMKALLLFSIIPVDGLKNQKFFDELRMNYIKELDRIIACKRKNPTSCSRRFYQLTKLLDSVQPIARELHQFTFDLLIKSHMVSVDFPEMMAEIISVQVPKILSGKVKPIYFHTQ
Sequence of Nucleoli Translocation, AR (gene 367) (P10275 whole entry, looked up): as above

CN(C)C(=O)Nc1ccc(Cl)c(Cl)c1
inactive: [1] | [2] | [3] | [4]

CCCOC(=O)c1ccc(C(=O)OCCC)nc1
inactive: [1] | [5] | [6] | [2] | [3] | [4]

C[C@]12CC[C@@H]3c4ccc(O)cc4C[C@@H](CCCCCCCCCS(=O)CCCC(F)(F)C(F)(F)F)[C@H]3[C@@H]1CC[C@@H]2O (some centres undefined)
inactive: [7] | [8] | [9] | [10] | [1] | [5] | [6] | [2] | [3]

CCCN(CCC)C(=O)SCC
inactive: [1] | [5] | [6] | [2] | [3] | [4]

COC(=O)CSc1cc(N=c2sc(=O)n3n2CCCC3)c(F)cc1Cl
inactive: [1] | [5] | [6] | [2] | [3]

N[C@@H](Cc1cc(I)c(Oc2ccc(O)c(I)c2)c(I)c1)C(=O)O
active: [11] 6.61 µM
inactive: [7] | [8] | [9] | [10] | [12] | [13] | [2] | [3]

O=C(O)C1(C(=O)Nc2ccc(Cl)cc2Cl)CC1
inactive: [1] | [5] | [6] | [11] | [13] | [2] | [3] | [4]
active: [12] 37.8 µM | [14] 29.3 µM

CC1(C)C(C=C(Cl)Cl)C1C(=O)OCc1cccc(Oc2ccccc2)c1 (centres undefined)
inactive: [1] | [6] | [15] | [16] | [2] | [3] | [17] | [18]

CC(C)CCCCCCc1ccc(O)cc1
inactive: [9] | [13] | [14] | [2] | [3] | [4] | [17] | [20]
active: [7] 63.2 µM | [8] 77.5 µM | [10] 77.2 µM | [19] 49.4 µM | [11] 50 µM | [12] 43.8 µM | [15] 6.02 µM | [16] 6.03 µM | [18] 7.29 µM

C=CCOC(Cn1ccnc1)c1ccc(Cl)cc1Cl (centres undefined)
active: [11] 24.3 µM | [12] 38.2 µM | [15] 6.09 µM | [16] 6.09 µM
not listed: [1] | [5] | [6] | [19]
inactive: all other assays above

S=C([S-])NCCNC(=S)[S-].[Mn+2]
active: [19] 35.7 µM
inactive: [7] | [8] | [9] | [10] | [2] | [3] | [4]

Cc1nn(C)c(Oc2ccccc2)c1C=NOCc1ccc(C(=O)OC(C)(C)C)cc1
active: [11] 1.15 µM and 1.55 µM | [12] 884 nM and 948 nM | [14] 2.81 µM | [15] 0.00424 µM | [16] 0.00449 µM | [20] 3.08 µM | [18] 0.003 µM
inactive: [7] | [8] | [9] | [10] | [1] | [5] | [13] | [14] | [2] | [3] | [4] | [17]

CC(C)(c1ccc(O)cc1)c1ccc(O)cc1
active: [1] 12.9 µM | [5] 73.3 µM | [6] 86.7 µM | [11] 18.9 µM and 24.7 µM | [12] 37.1 µM and 34.8 µM | [15] 5.7 µM | [16] 5.7 µM
not listed: [14] | [17] | [19]
inactive: all other assays above

O=C(c1ccc(O)cc1O)c1ccc(O)cc1O
active: [1] 10.1 µM | [11] 34.6 µM
not listed: [4] | [7] | [8] | [9] | [10] | [19]
inactive: all other assays above

CCSC(=O)N(CC(C)C)CC(C)C
inactive: [1] | [5] | [6] | [2] | [3]

N#CSCSc1nc2ccccc2s1
active: [1] 9.92 µM | [5] 13 µM | [6] 12.8 µM | [11] 15.1 µM | [12] 22.7 µM | [20] 20 µM
not listed: [7] | [8] | [9] | [10] | [19]
inactive: all other assays above

CCCCC(CC)CN1C(=O)C2C3C=CC(C3)C2C1=O (centres undefined)
inactive: [13] | [14] | [2] | [3] | [17] | [20] | [18]
active: [11] 25.3 µM | [12] 32.1 µM | [15] 30.1 µM | [16] 30.1 µM
